For 90 compounds, potentiation results are on record in PubChem BioAssay AID624464 (National Center for Advancing Translational Sciences (NCATS), 2012).

Among all 360,000 compounds or so, about 810 (0.23%) were called active. Only a selection was taken, and actives are over-represented in it overall. Unmarked numbers belong to inactive results. Rule as the data show it: active = potentiation above about 50%; inconclusive = mostly about 30% to 49%; inactive = weaker than that.

Chain of D(2) dopamine receptor (Homo sapiens) (P14416 whole entry, looked up): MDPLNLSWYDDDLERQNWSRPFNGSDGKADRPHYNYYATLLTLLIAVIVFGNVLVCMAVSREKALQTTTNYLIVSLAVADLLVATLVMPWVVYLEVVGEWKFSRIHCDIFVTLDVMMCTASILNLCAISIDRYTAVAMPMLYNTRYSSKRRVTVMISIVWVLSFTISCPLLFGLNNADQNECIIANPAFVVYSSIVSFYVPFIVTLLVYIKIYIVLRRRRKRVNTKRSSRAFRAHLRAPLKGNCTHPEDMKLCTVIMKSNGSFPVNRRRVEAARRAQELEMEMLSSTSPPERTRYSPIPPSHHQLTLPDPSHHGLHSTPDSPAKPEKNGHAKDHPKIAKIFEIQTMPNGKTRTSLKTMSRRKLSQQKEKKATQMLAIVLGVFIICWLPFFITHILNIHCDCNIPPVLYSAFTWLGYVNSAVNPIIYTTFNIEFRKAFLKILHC

The assay has as its target D(2) dopamine receptor (Homo sapiens) (UniProt P14416). The experiment in a line: Beta-Arrestin HTS for Positive Allosteric Modulators of the Human D2 Dopamine Receptor: Potentiators. The following applies: DiscoveRx D2 beta-arrestin cells, luminescence, 90 min; hits give high values; 100% = 57 uM dopamine signal. An excerpt:
There is great interest in identifying small molecule ligands for G-protein coupled receptors (GPCRs) as nearly 50% of all FDA-approved drugs target these important receptor proteins. […] Amongst the dopamine receptors (DARs), the D2 is arguably one of the most validated drug targets in neurology and psychiatry. For instance, all receptor-based antiparkinsonian drugs primarily work via stimulating the D2 DAR, whereas all FDA-approved antipsychotic agents are antagonists of this receptor. The D2 DAR is also therapeutically targeted in other disorders such as restless legs syndrome, tardive dyskinesia, Tourette's syndrome, and hyperprolactinemia.
To this end, a miniaturized qHTS screen was developed to be screened against the Molecular Libraries Small Molecule Repository (MLSMR). This assay seeks to identify potentiators against the D2 DAR.
NIH Molecular Libraries Probe Production Network [MLPCN]
NIH Chemical Genomics Center [NCGC]
PI Name: David Sibley, National Institutes of Neurological Disorders and Stroke
DiscoveRx D2 cells were thawed from frozen stock and seeded at 2,100 cells/ 3 uL/well media (DiscoveRx Plating Reagent 2) with MultiDrop Combi dispenser (Thermo Scientific, Logan, UT) onto white tissue culture treated 1536-well Aurora plates (Brooks Automation, Chelmsford, MA) and allowed to attach overnight at 37 deg C, 5% CO2. Next, 23 nL/well of compound solutions in DMSO were added with a pintool transfer (Kalypsis, San Diego, CA). As the positive control, 1 uL/well dopamine (EC100, 57 uM final concentration) diluted in buffer (HBSS + 10 mM HEPES + SMB + 0.1 %Tween-20) was dispensed to 1 column of each plate. EC20 (Dopamine at 50 nM final concentration) was dispensed to the rest of the plate except columns 1 &2 which were used as negative control (EC=0, buffer only), 1 uL/well as well. The cells were stimulated by compounds and dopamine for 90 minutes at 37 deg C, 5% CO2, after which 1.5 uL/well of DiscoveRx detection reagent was added with BioRAPTR FRD dispenser. The detection reagent was prepared by mixing of Galacton Star Substrate, Emerald II solution and PathHunter buffer (supplied by the assay kit) together at 1:5:19 proportion accordingly just prior to dispensing. The plates were incubated at ambient temperature for 1 hour and then the luminescent signal was read on ViewLux plate reader (PerkinElmer, Waltham, MA).
With `COc1ccc(C(=O)C[n+]2ccc(N)c(C)c2C)cc1`, the potentiation was -3.23%.
For the compound `Cc1ccc(N(CC(=O)NCC2CCCO2)C(=O)CNS(=O)(=O)c2ccc(Cl)cc2)cc1` (stereo not given), the potentiation was 0.715%.
The value for `Cc1ccc(CN(N=Nc2nonc2N)c2nonc2N)c(C)c1` was 25.8%; that for `CCOC(=O)c1cc(-c2sc(NC(=O)c3ccccc3)nc2C)n(-c2ccc(Br)cc2)n1` was 2.35%.
Turning to `Nc1nc(CSc2nnnn2-c2ccccc2)nc(Nc2ccccc2)n1`, the potentiation was 4.76%.
To `O=C(CC(CC(=O)c1ccccc1)c1ccco1)c1ccccc1` belongs -4.42%; to `Oc1ccc(-c2onc3ccc(Cl)cc23)cc1`, 50.4% (active).
To `CN(CC(=O)Nc1c(Cl)cccc1Cl)C(=O)CC1OC(=O)c2ccccc21` (stereo not given) belongs -2.61%.
Consider `O=C(Nc1cc(F)ccc1F)c1ccc2c(=O)n3c(nc2c1)CCC3`, for which the potentiation was -9.48%.
For the compound `Cn1cc(/C=C/C(=O)N2CCCC(C(=O)c3ccc(C(F)(F)F)cc3)C2)cn1` (stereo not given), the potentiation is -1.59%.
Turning to `COc1ccc(O)c(C(=O)c2cnc3c(c2)c(-c2ccc(F)cc2)c(C#N)c(=O)n3C)c1`, the potentiation is 11.8%.
To `Cc1cc(C)cc(C(=O)N(CCc2ccccc2)C2=CC3CCC(C2)N3C)c1` (stereo not given) belongs -8.31%.
To `COc1cc(C(=S)N2CCOCC2)cc(OC)c1OC(=O)c1ccc([N+](=O)[O-])cc1[N+](=O)[O-]` belongs 136% (active).
Regarding `CNc1cnc(-c2cc(OC)c(OC)c(OC)c2)cn1`, the potentiation is 0.325%.
The value for `CC1(C)CC(=O)C(C=NCc2cccnc2)=C(O)C1` was 0.0734%; that for `Cc1ccc(-c2cn3cc(C)ccc3n2)cc1` was 6.89%; that for `COc1ccc(OC)c(S(=O)(=O)N2CCCC(C(=O)N3CCC(C(N)=O)CC3)C2)c1` (stereo not given) was 7.76%.
For `Cc1cc([N+](=O)[O-])nn1CC(=O)Nc1ccc(Cc2ccncc2)cc1`, the potentiation was -10.7%.
The value for `COc1ccc(S(=O)(=O)N2CCN(CC(=O)N3CCOCC3)CC2)cc1OC` was -5.65%; that for `O=C1NC(=O)C(c2ccc(Cl)cc2)N1` (stereo not given) was -7.09%; that for `CC(C)CCNC(=O)C1CCC(CNc2c(N3CCC(C)CC3)c(=O)c2=O)CC1` (stereo not given) was -6.3%.
For `CC(C)(C)N1C(=O)c2c(C(=O)OCc3ccccc3)[nH]c(-c3ccccc3)c2C1=O`, the potentiation was -2.35%.
`CC12CN3CCN(CC(C3)/C1=N\NC(=O)c1ccccc1N)C2`: the potentiation was -0.591%.
The value for `O=C(N/N=C/c1ccc([N+](=O)[O-])cc1)c1c[nH]c2ccccc12` was 64.1% (active); that for `Cn1ncc2c(N3CCCCC3)nc(NCCCO)nc21` was -3.76%; that for `CC(=O)N1CCN(c2ccccc2NC(=S)NC(=O)c2cc3ccccc3o2)CC1` was 1.52%.
To `Nc1ccc(-n2nncc2-c2ccco2)cc1` belongs -3.62%.
As to `COc1cccc(NC(=O)C2(C)CCN2Cc2ccccc2Cl)c1` (stereo not given), the potentiation was -7.17%.
To `O=C(NCCc1nnc2ccc(SCC(=O)N3CCOCC3)nn12)c1ccccc1` belongs 1.02%; to `Cc1ccc(S(=O)(=O)N(CCCN(C)C)Cc2ccc3c(c2)OCO3)cc1`, -10.1%.
Regarding `COc1ccc(-c2nnc(SC(C)C(=O)NC3CC3)o2)cc1` (stereo not given), the potentiation was 0.965%.
Consider `Cc1cc(N2CCCC2=O)cc(C)c1S(N)(=O)=O`, for which the potentiation is -18.2%.
Turning to `COCCCn1c(C(=O)NC2CCCCC2)cc2c(=O)n3cccc(C)c3nc21`, the potentiation is -4.49%.
Take `Cc1c2cn[nH]c(=O)c2c(C)n1Cc1ccc(F)cc1`: the potentiation was -5.05%.
Take `CC(C)Nc1nnc(SC(C)C(=O)N(C)C2CCCCC2)s1` (stereo not given): the potentiation is -2.23%.
On to `COc1ccc(C(=O)NCCNc2ccc([N+](=O)[O-])cn2)cc1`, for which the potentiation was -11.5%.
To `NC1=NC(c2ccc([N+](=O)[O-])cc2)N(c2ccc(F)cc2)C(N)=N1` (stereo not given) belongs 0.113%; to `CCOCC(=O)Nc1ncc(S(=O)(=O)c2ccc([N+](=O)[O-])cc2)s1`, 24.1%.
To `OCC[C@H]1C[C@@H](O)[C@H](O)[C@@]2(OCCc3ccccc32)O1` belongs -8.36%.
To `O=C(Nc1ccnn1C1CCN(C/C=C/c2ccc(F)cc2)CC1)C1CCCC1` belongs -11%; to `CCC(C)c1ccccc1NC(=O)CN(C)CC(=O)Nc1ccccc1SC` (stereo not given), 1.68%; to `CCOC(=O)c1ccc(N2C(=O)CC(N(C)Cc3ccccc3)C2=O)cc1` (stereo not given), -5.22%.
With `O=C(c1cccnc1)N(c1cc2sc(=O)oc2c2ccccc12)S(=O)(=O)c1ccccc1`, the potentiation is 61.6% (active).
To `CC(C)Cc1nnc(NC(=O)CCC(=O)Nc2ccc3cn[nH]c3c2)s1` belongs -12.9%.
The value for `COCCNC(=O)C1CCN(C(=O)C2CC(=O)N(c3ccc(C)cc3)C2)CC1` (stereo not given) was -6.43%; that for `COc1ccc(-c2onc3ccc(C(C)=O)cc23)cc1` was 28%; that for `O=C(Oc1ccccc1C(=S)N1CCCCC1)c1cc([N+](=O)[O-])cc([N+](=O)[O-])c1` was 58.7% (active).
To `CCCCN1C(=S)NC[C@@H]1C(C)CC` (stereo not given in full) belongs -1.6%.
For `N/C(=N\OC(=O)N1c2ccccc2Sc2ccccc21)c1ccc(Br)cc1`, the potentiation is 86.3% (active).
As to `CC(C)(C)C(=O)OCc1nc(-c2ccc(O)c(O)c2)cs1`, the potentiation is 70.4% (active).
As for `CCCc1nnc(SCC(=O)N2C(C)CCCC2C)n1CC` (stereo not given), the potentiation was -7.75%.
To `O=C1NC(c2ccc(-c3ccccc3[N+](=O)[O-])o2)C(C(=O)c2ccc(Cl)cc2)C(O)(C(F)(F)F)N1` (stereo not given) belongs 55.4% (active).
The value for `Cc1nn(CC(=O)Nc2ccc(C#N)cc2)c(C)c1[N+](=O)[O-]` was -8.67%.
Turning to `CC(C)NC(=O)C1(C)CCCCCN1C(=O)c1ccc(-c2ccccc2)cc1` (stereo not given), the potentiation is -9.96%.
The value for `C=CCn1c2c(c3ccccc31)CCC2` was -5.75%; that for `COc1ccc(N2CC(C(=O)NCCS(=O)(=O)N3CCN(c4ccccc4)CC3)CC2=O)cc1` (stereo not given) was -8.09%; that for `O=C(COC(=O)c1cc(-c2cccs2)nn1-c1ccccc1)Nc1cc([N+](=O)[O-])ccc1Cl` was -0.407%.
As to `O=C(Cc1ccc(S(=O)(=O)N2CCOCC2)s1)N1CCN(c2ccc(C(F)(F)F)cc2[N+](=O)[O-])CC1`, the potentiation was -0.0198%.
For the compound `COc1ccc(N(CC(=O)NC2CCCCC2)C(=O)CNC(=O)c2ccco2)c(OC)c1`, the potentiation was -8.59%.
To `COC(=O)CSc1ccc2nnc(CCNS(=O)(=O)c3ccc(C)cc3)n2n1` belongs 71.3% (active).
The value for `CC(C)Cc1ccc(S(=O)(=O)N2CCN(C(=O)c3ccco3)CC2)cc1` was -6.64%.
As to `CC(Oc1cccc(Cl)c1)C(=O)NC1CC(C)(C)NC(C)(C)C1` (stereo not given), the potentiation was -22.7%.
As to `CC(C)S(=O)(=O)c1csc(NC(=O)Nc2ccc(Cl)cc2)c1Cl`, the potentiation was -6.65%.
As for `COc1ccc(CCNCc2c(-c3ccccc3)n(C)c3ccccc23)cc1`, the potentiation was -20.4%.
The value for `O=C(CCNS(=O)(=O)c1ccccc1C(F)(F)F)Nc1ccncc1` was 0.0096%; that for `CCCC(=O)N1c2ccc(-c3csc(N)n3)cc2CC1C` (stereo not given) was -21.2%; that for `O=C(C/C(=N\NC(=O)c1ccccc1Br)C(F)(F)F)c1cccs1` was -15%.
With `NC(=O)c1cc(S(=O)(=O)N2CCCC2)ccc1OCc1ccc(F)cc1`, the potentiation was -13.4%.
The value for `COc1ccc(CN2C(CC(=O)Nc3cccnc3)c3ccc(C(F)(F)F)cc3S2(=O)=O)cc1` (stereo not given) was -5.81%; that for `O=C1Nc2ccc(Br)cc2/C1=N/N=C/C1=C(N2CCOCC2)C(=C\c2ccccc2)/CC1` was -26.8%; that for `N/C(=N\OC(=O)Cc1ccccc1[N+](=O)[O-])c1ccc(Br)cc1` was 18.7%.
For the compound `Cc1ccccc1NC(=O)c1nn(-c2ccc(F)c(F)c2)ccc1=O`, the potentiation is -20.8%.
Take `Cc1ccc(Cc2c(-c3ccco3)nc3ccc(Cl)cn23)cc1`: the potentiation was -4.9%.
To `CCOc1ccc(N2C(=O)CC(N(O)c3ccccc3)C2=O)cc1` (stereo not given) belongs 51.5% (active).
As for `COc1ccc(N(C(=O)c2cccnc2)S(=O)(=O)c2ccc(OC)c(OC)c2)cc1`, the potentiation is 0.917%.
The value for `CC(=O)NC(C)(C)C1CC=C(C)/C(=N\O)C1` (stereo not given) was -2.42%; that for `CCCCn1c(N)c(N(CCC(C)C)C(=O)c2ccc(COc3ccccc3)o2)c(=O)[nH]c1=O` was -0.984%; that for `COc1cccc(NC(=O)C2(C)CCN2C(=O)CCC2CCCC2)c1` (stereo not given) was -1.05%.
In the case of `COc1cccc(CNc2ncc(-c3ccccc3)n2C)c1`, the potentiation is -30.3%.
To `O=C(c1cccnc1)N(Cc1ccccc1)C(=O)c1cccnc1` belongs -3.67%; to `COc1ccc(-c2csc(C(O)c3cccc(Cl)c3)n2)cn1` (stereo not given), -10.4%.
In the case of `CCOc1ccc(OCC(=O)OC(C)C(=O)NC2CCCCC2C)cc1` (stereo not given), the potentiation was -13.2%.
To `CC1=C(C(=O)N(C(C)C)C(C)C)CC(CC(=O)NCCCCc2ccccc2)C(=O)N1CCC1=CCCCC1` (stereo not given) belongs -4.46%; to `O=C(NCc1cc(F)cc(C(F)(F)F)c1)C1CCC(=O)N(C2CCCC2)C1` (stereo not given), 2.66%.
Turning to `CC(=O)NC1=NC(=O)CS1`, the potentiation was -7.96%.
In the case of `O=C(OCC(=O)N(CCc1ccccc1)Cc1ccccc1)c1ccccc1[N+](=O)[O-]`, the potentiation was -22.2%.
On to `CCO[C@@H]1OC(C(=O)NC2CC2)=C[C@H](C)[C@H]1CCCO`, for which the potentiation is -6.01%.
Take `CCN(CC)CCCC(C)n1c2nc(=O)[nH]c(=O)c-2nc2cc(Cl)ccc21` (stereo not given): the potentiation is 80.2% (active).
Regarding `Cc1ccc2cccc(OCCCOc3ccccc3CO)c2n1`, the potentiation was -2.17%.
In the case of `O=C(O)c1ccc(NN=CC2=C(N3CCOCC3)/C(=C/c3ccccc3)CC2)cc1`, the potentiation is 77.1% (active).
